This note sets out measurements from PubChem BioAssay (NCI).

This is part of a sample that, as a whole, favours compounds with a hit. Of some 83,000 tested, about 20% had one in any assay.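 Cell lines were cultured in 96-well plates, exposed to a single compound concentration, and assessed for percent growth 48 hours later.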 Unmarked numbers belong to inactive results. The source made the active and inactive calls. Rule for the calls: active = growth percent below 10; inactive = the rest.

Assay in all cases: NCI-60 one-dose screen, 48 h (100 = growth as untreated, 0 = no growth, -100 = all killed)
Holding throughout (settings): 10 µM unless noted

Assay [1] concerns DU-145 prostate.
The subject of assay [2] is K-562 leukemia.
Assay [3] relates to MALME-3M melanoma.
Assay [4] concerns MDA-MB-231 breast.
Assay [5] concerns RXF 393 renal.
The subject of assay [6] is SF-268 CNS.
Assay [7] concerns SF-295 CNS.
Assay [8] concerns SF-539 CNS.
The subject of assay [9] is UACC-257 melanoma.
The test system of assay [10] is M14 melanoma.
The test system of assay [11] is HCT-15 colon.
For assay [12], the system named is HT29 colon.
The subject of assay [13] is SNB-75 CNS.
For assay [14], the system named is SNB-19 CNS.
For assay [15], the system named is U251 CNS.
Assay [16] relates to PC-3 prostate.
The subject of assay [17] is SK-MEL-5 melanoma.
In assay [18] the test system is UACC-62 melanoma.
Assay [19] has as its system LOX IMVI melanoma.

On to `Fc1ccc2c(CN3CCO[C@H](COc4cccc(Cl)c4)C3)c[nH]c2c1`, for which the growth in assay [1] is 42.6%; in assay [2], 32.1%; in assay [3], 81.9%; in assay [4], 66.8%; in assay [5], 82.9%; in assay [6], 81.1%. For the same compound, the growth was 41.1% in assay [7]; 56.7% in assay [8]; 53.6% in [9]; 54.4% in assay [10]; 59.1% in [11]; 47.4% in assay [12]. In addition, the growth in [13] is 59%; in [14], 56.8%; in [15] it was 44.7%; in [16], 36.7%; in assay [17] it was 63.4%; in assay [18], 60.2%. In addition, the growth in [19] was 45.9%.
On to `O=C(Cn1nncc1CN1C(=O)CSC1=O)Nc1ccc(F)cc1`, for which the growth was 105% in assay [1]; 104% in assay [2]; 97.5% in assay [3]; 109% in [4]; 108% in [5]; 94.7% in assay [6]. Moreover, the growth in assay [7] is 103%; in [8], 97.8%; in assay [9], 107%; in assay [10], 102%; in [11], 102%; in assay [12], 105%. In addition, the growth was 85.9% in [13]; 101% in assay [14]; 104% in assay [15]; 101% in assay [16]; 99.5% in assay [17]; 93.5% in assay [18]. Also, the growth in assay [19] was 94.9%.
As for `CN1CCN(Cc2ccc(NC(=O)c3cncc(C#Cc4ccc(N)nc4)c3)cc2C(F)(F)F)CC1`, the growth in assay [1] is 21.4%; in assay [2] it was 1.27% (active); in [3], -70.3% (active); in assay [4], -46.3% (active); in assay [5], -6.03% (active); in assay [6] it was 15.8%. For the same compound, the growth in [7] was 11.5%; in assay [8] it was -39.8% (active); in [9], 11.8%; in assay [10], -37% (active); in assay [11] it was 7.71% (active); in [12] it was 3.36% (active). Also, the growth is 4.55% (active) in [13]; 37.2% in assay [14]; 14.9% in assay [15]; 15.6% in assay [16]; -5.69% (active) in assay [17]; -5.85% (active) in [18]. In addition, the growth in assay [19] was -25.8% (active).
With `COc1cc2nccc(Oc3ccc(NC(=O)C4(C(=O)Nc5ccc(F)cc5)CC4)cc3)c2cc1Oc1ccc(N)cn1`, the growth in [1] is 49.5%; in [2], 3.07% (active); in assay [3], 43.1%; in assay [4], 42.7%; in [5], 11.5%; in [6], 36.8%. In addition, the growth in assay [7] is 0.157% (active); in [8], 5.06% (active); in assay [9] it was 34%; in assay [10], 39.8%; in assay [11], 27.9%; in assay [12], 9.65% (active). Further, the growth in assay [13] is -12.5% (active); in assay [14], 54.5%; in assay [15] it was 33.6%; in assay [16] it was 24.5%; in assay [17] it was 39.2%; in [18], 5.29% (active). In assay [19], the growth was 10.7%.
Consider `CN(C)c1ccc(/C=C(\C#N)c2nc3ccccc3n2C)cc1`, for which the growth in assay [1] is 25.7%; in assay [2], 32%; in assay [3], 61.7%; in [4], 48.8%; in [5], 3.51% (active); in assay [6], 52.6%. In addition, the growth in assay [7] was 13.1%; in assay [8], 11.6%; in [9], 43.9%; in assay [10] it was 34.4%; in assay [11], 28.5%; in assay [12], 13.7%. For the same compound, the growth in assay [13] was 7.56% (active); in [14] it was 68.6%; in assay [15], 30.3%; in [16], 35.7%; in assay [17], 14.5%; in assay [18] it was 35%. In addition, the growth in assay [19] is 46.2%.
As for `COC(=O)/C=C/c1cc(OC(C)=O)c2c(c1)[C@@H](C(=O)OC)[C@H](c1ccc(OC(C)=O)c(OC(C)=O)c1)O2`, the growth in [1] is -9.78% (active); in [2], 8.05% (active); in assay [3], 48.7%; in assay [4] it was 14.1%; in assay [5] it was 37.1%; in assay [6], 24.2%. Further, the growth is 23.9% in [7]; -23.9% (active) in assay [8]; 48.3% in assay [9]; 2.76% (active) in assay [10]; 8.71% (active) in assay [11]; 11.8% in [12]. Further, the growth in [13] is -3.49% (active); in [14], 34.6%; in [15], 18.1%; in [16], 14.3%; in assay [17], -42.4% (active); in assay [18], 33.6%. Also, the growth in assay [19] was 7.76% (active).
With `F`, the growth in assay [1] was 49.5% [6.87 mM]; in assay [2], 60.9% [6.87 mM]; in assay [3], -28.9% [6.87 mM] (active); in [4], 5.12% [6.87 mM] (active); in assay [5] it was 23.9% [6.87 mM]; in [6] it was 40.9% [6.87 mM]. Also, the growth in [7] is 2.46% [6.87 mM] (active); in assay [8] it was -13% [6.87 mM] (active); in assay [9], 0.483% [6.87 mM] (active); in [10], -23.4% [6.87 mM] (active); in assay [11], 57.4% [6.87 mM]; in [12], 1.64% [6.87 mM] (active). The growth in assay [13] is 11.4% [6.87 mM]; in assay [14], 41.2% [6.87 mM]; in assay [15] it was 17% [6.87 mM]; in [16], 33% [6.87 mM]; in assay [17], -66.1% [6.87 mM] (active); in assay [18] it was -74.4% [6.87 mM] (active). In addition, in assay [19], the growth was 1.06% [6.87 mM] (active).
`Oc1c(C(c2ccc(F)cc2)N2CCCCC2)ccc2cncnc12` (configuration not stated): the growth was 23.3% in [1]; 10.4% in assay [2]; 3.63% (active) in assay [3]; 14.4% in assay [4]; 31.1% in assay [5]; 20.9% in assay [6]. The growth was -1.59% (active) in assay [7]; 13.9% in [8]; 0.316% (active) in assay [9]; 15.7% in [10]; 26% in assay [11]; 13.5% in assay [12]. The growth in assay [13] was 7.45% (active); in assay [14] it was 11.1%; in [15] it was 1.52% (active); in assay [16], 10.6%; in assay [17] it was -19.7% (active); in assay [18], -0.545% (active). The growth in assay [19] is 7.17% (active).
